# Sampled rows, rich in hits. Any-hit rate of the full collection: about 18%.
# Gal4-VP16 FLuc – counter-screen for ROR gamma inhibitors: Gal4-VP16 reporter; Drosophila S2 Gal4-VP16 UAS-luciferase, luminescence, 20 h; Potency, µM (highest dose often 53.6 µM), usual class: inhibitors; actives 3.5% (n = 310,000);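 note: Gal4-VP16 expression switched on by copper sulfate through the metallothionein promoter; nearly all actives have a fitted effect of over 50% in size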
# LDHA block – blocks human lactate dehydrogenase A. P00338. purified LDHA, NADH/diaphorase-resazurin fluorescence; active compounds read low. activity change, % (values are at about 110 or 230 µM). actives 0.15% (n = 480,000). AID 1347041; in the data active = activity change below about -30%; inconclusive = mostly about -25% to -30%
#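 Resorufin fluorescence (ex540/em590), read at 0 and 20 min after diaphorase/resazurin addition, reports the NADH left after a 5 min room-temperature reaction of 2 nM human LDH5 with 0.06 mM NADH and 0.2 mM pyruvate.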
# DT40 TDP1 CPT – DT40-hTDP1 cell growth loss with CPT; chicken DT40 Tdp1-/-;hTDP1 cells + 20 nM CPT, ATP luminescence, 48 h; Potency, µM (highest dose often 46.2 µM), actives largely listed as inhibitors; actives 12% (n = 420,000); note: nearly all actives have a fitted effect of over 55% in size
#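 Cell growth measured by CellTiter-Glo luminescence after a minimum 48 h, 37 C compound exposure with 20 nM CPT in Tdp1-knockout DT40 cells stably expressing hTDP1, seeded 400/well; qHTS titration format.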
# DT40 TDP1 no CPT – qHTS for Inhibitors of human tyrosyl-DNA phosphodiesterase 1 (TDP1): qHTS in cells in absence of CPT. DT40 Tdp1-/- hTDP1 cells, no CPT, ATP luminescence, 48 h. Potency, µM (doses to about 46.2 µM), most hits filed as inhibitors. actives 15% (n = 420,000). AID 686978, 2013; note: nearly all actives have a fitted effect of over 55% in size
#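 No-CPT arm: Tdp1-/-;hTDP1 DT40 cells (400/well) plus compounds, incubated ≥48 hr at 37 °C. Readout CellTiter-Glo luminescence.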
# RORgamma inh – inhibitors of mouse ROR gamma transcriptional activity; P51450; Drosophila S2 Gal4-RORgamma UAS-luciferase reporter, 20 h; Potency, µM (highest dose often 53.6 µM), hits mostly inhibitors; actives 5.4% (n = 310,000); note: nearly all actives have a fitted effect of over 60% in size
# Target sequence (P51450 whole entry, looked up, the tested form may be a part): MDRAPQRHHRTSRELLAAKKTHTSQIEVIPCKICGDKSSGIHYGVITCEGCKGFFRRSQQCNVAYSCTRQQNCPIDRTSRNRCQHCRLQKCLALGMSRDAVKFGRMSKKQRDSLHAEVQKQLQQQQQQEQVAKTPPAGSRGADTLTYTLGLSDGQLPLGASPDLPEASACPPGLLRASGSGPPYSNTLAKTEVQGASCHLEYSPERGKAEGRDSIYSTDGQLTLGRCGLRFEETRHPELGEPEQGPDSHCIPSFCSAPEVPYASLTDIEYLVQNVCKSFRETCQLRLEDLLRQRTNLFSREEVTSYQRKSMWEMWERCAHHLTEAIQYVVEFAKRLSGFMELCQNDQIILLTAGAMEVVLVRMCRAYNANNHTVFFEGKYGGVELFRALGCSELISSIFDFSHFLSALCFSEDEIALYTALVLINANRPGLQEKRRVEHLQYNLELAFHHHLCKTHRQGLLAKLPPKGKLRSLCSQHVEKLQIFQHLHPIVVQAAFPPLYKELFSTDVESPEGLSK
#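 Stable Schneider cell line, Gal4 DNA-binding domain fused to ROR gamma, UAS-luciferase. Cmpd 1 hr RT → CuSO4 700 uM final → 20 hr RT → luciferase reagent 10 min → luminescence.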
# IL-1B inflam inh – blocks inflammasome-driven IL-1 beta release | activity change, % at 57.5 µM | THP-1 LPS/ATP IL-1B secretion, AlphaLISA, 16 h; active compounds read low | actives 4.7% (n = 360,000) | AID 743279; in the data active = activity change below about -50%; inconclusive = mostly about -30% to -49%
#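 Secreted IL-1B measured by AlphaLISA bead assay after 16 h compound exposure of THP-1 cells; compounds (final up to 57.5 uM) added 1 h before LPS (250 ng/mL) and ATP (1.25 mM) stimulation; lower signal means less secretion.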
# Hits are given with their value; . = inactive; ? = inconclusive; / = no result given; ! = not active in a repeat; [ ] = dose if it differs, or a comment. Unless noted, calls come from the whole dose curve; as a rule, active = well fitted curve in the direction sought with a large enough effect; inconclusive = small, poorly fitted or top-dose-only effect, or another doubt; inactive = no such curve, though single readings can be large; an effect the other way counts as inactive or inconclusive.
SMILES,Gal4-VP16 FLuc,LDHA block,DT40 TDP1 CPT,DT40 TDP1 no CPT,RORgamma inh,IL-1B inflam inh
Fc1ccc(-c2ccc3c(c2)C2CC3CCN2)cc1 (configuration not stated),/,.,18.4µM,23.1µM,/,.
COc1cccc(NC(=S)N(CCCN2CCOCC2)Cc2cn(C)c3ccccc23)c1,?,.,9.2µM,14.6µM,17.8µM,.
COc1ccc(NC(=O)c2cc(-c3ccc(C)o3)nc3ccccc23)cc1OC,.,.,18.4µM,16.4µM,.,?
CCC(C)Cn1c(CCNC(=O)c2ccco2)nc2ccccc21 (configuration not stated),/,.,/,/,/,/
Cc1c(C)n(Cc2ccccc2)c2ncnc(NCc3ccco3)c12,/,.,/,/,/,/
Cc1cccc(C(=O)NNC(=O)c2c(O)c3ccccc3n(C)c2=O)c1,.,.,?,29.1µM,.,.
Cn1cccc1/C=N/NC(=O)c1ccccn1,.,.,?,?,.,.
Nc1c(N(CCCO)C(=O)CCCN2C(=O)c3cccc4cccc(c34)C2=O)c(=O)[nH]c(=O)n1Cc1ccccc1,/,.,10µM,?,/,.
S=C(NCc1ccccn1)NN=Cc1ccccn1,/,.,0.15µM,0.15µM,/,.
CC(O)[C@H]1CN=C(N)N1CCCCC1CCCCC1 (some centres not stated),.,.,9.2µM,8.2µM,.,?
Cc1cc2oc(C(=O)N(Cc3ccccc3F)C3CCS(=O)(=O)C3)c(C)c2cc1Cl (configuration not stated),/,.,?,16.4µM,/,/
O=C(Nc1ccc(-c2nc3ccccc3s2)cc1)c1cc(-n2cnnc2)ccc1Cl,?,.,23µM,13µM,.,-84
O=C(Nc1ccc(Br)cc1Cl)c1cc(=O)c2ccccc2o1,/,.,/,/,/,/
COc1ccc(-c2ccc(-c3nc4c(c(=O)[nH]c(=O)n4Cc4ccccc4)n3C)o2)c([N+](=O)[O-])c1,.,.,?,26µM,.[10 µM],.
COc1cccc(/C=N/n2cnc3ccccc32)c1OC,?,.,?,?,.,.
COc1cc(NC(=O)Nc2cc(-c3nc4cc(C)ccc4o3)ccc2OC)cc(OC)c1,/,.,/,/,/,/
CCOC(=O)c1c(NC(=O)Cn2nnc(-c3ccccc3)n2)sc(CC)c1C,/,.,/,/,/,/
COC(=O)Nc1ccc(S(=O)(=O)N2CCCC(C(=O)N3CCN(C)CC3)C2)cc1 (configuration not stated),.,.,.,.,.,.
Cc1nc(-c2cccc(NS(C)(=O)=O)c2)cs1,.,.,.,.,.,.
NCc1ccccc1OC(F)F,/,.,/,/,/,/
Cc1onc(-c2ccccc2)c1C(=O)NNC(=S)NC(=O)c1ccc2c(c1)OCO2,.,.,.,1.6µM,2.5µM,.
CCc1ccc(NC(=O)C(=O)NCC(c2cccnc2)N2CCN(Cc3ccccc3)CC2)cc1 (configuration not stated),/,.,11.6µM,8.2µM,/,/
CCOC(=O)C1CCCN(C(=O)Cn2ncc3c4ccccc4n(C)c3c2=O)C1 (configuration not stated),/,.,.,?,/,/
COc1ccc(OC(=O)C23CC4CC(CC(Cl)(C4)C2)C3)cc1,/,.,/,/,/,/
O=C(Nc1ccccc1[N+](=O)[O-])OCC=Cc1ccccc1,/,.,.,?,/,-54
SMILES,Gal4-VP16 FLuc,LDHA block,DT40 TDP1 CPT,DT40 TDP1 no CPT,RORgamma inh,IL-1B inflam inh
Cc1ccccc1NC(=S)N(Cc1ccccc1)Cc1cccnc1,.,.,.,.,?,-60.2
S=c1[nH]cc(-c2ccccc2)n1-c1ccccc1Cl,7.08µM,.,?,?,3.55µM,.
O=C(O)c1ccc(NC2=C(N3CCOCC3)C(=O)c3ccccc3C2=O)cc1,.,.,?,?,.,.
CCC(CC)c1nn2c(=O)cc(COc3ccc(NC(=O)c4ccco4)cc3)nc2s1,/,.,/,/,/,/
Cn1nccc1C(=O)N/N=C/c1c(O)ccc2ccccc12,2.8µM,.,4.6µM,3.3µM,3.2µM,.
COc1ccc(-c2nn(C)c(=O)c3ccccc23)cc1NC(=O)c1ccc(C)cc1,/,.,/,/,/,/
Cc1ccc2c(Cl)cc(Cl)c(OCC(=O)NCC(F)(F)F)c2n1,/,.,/,/,/,/
CN(Cc1ccccc1)C(=O)c1ccc(S(=O)(=O)N(C)c2ccccc2)cc1,/,.,?,?,/,.
Cc1c(-c2ccccc2)oc2c(C(=O)Nc3ccc(N4CCN(C)CC4)cc3)cccc2c1=O,/,.,/,/,/,/
O=C(NC1CCCC1)C1CCC(Cn2cnnn2)CC1 (configuration not stated),/,.,/,/,/,/
O=C(Nc1ccncc1)C1CCN(S(=O)(=O)c2ccc(Cl)cc2)CC1,/,.,23µM,16µM,/,.
Cc1sc2ncnc(N3CCOCC3)c2c1-c1ccc(F)cc1,/,.,/,/,/,/
COc1ccc(CN2C(=O)C(=O)c3cc(C)ccc32)cc1OC,/,.,/,/,/,/
CCN(CC)C(CNS(=O)(=O)c1cccc(C#N)c1)c1ccsc1 (configuration not stated),/,.,/,/,/,/
CC(=O)c1ccc(-c2cnc3c(NC=O)cc(-c4cnn(C)c4)cn23)cc1,/,.,18.4µM,23.1µM,/,?
COc1cc(OC)c2c(-c3cccc(-c4ccc(OC(F)(F)F)cc4)c3)cc(=O)oc2c1,.,.,?,?,.,.
CCOc1ccc(S(=O)(=O)NC(C)(C)C)cc1-c1nc2c(C(C)(C)C)nn(C)c2c(=O)[nH]1,.,.,20.6µM,?,.[10 µM],-98.0
Cc1nc(NC(=O)c2ccc(Cl)cc2)sc1Cc1ccc2c(c1)OCO2,?,.,4.11µM,3.66µM,?,.
Cc1c(C(=O)N2CCN(S(=O)(=O)c3cccs3)CC2)oc2ccc(F)cc12,/,.,?,16.4µM,/,.
COc1ccc(NCc2ccc([N+](=O)[O-])s2)c(OC)c1,11µM,.,16µM,?,.,.
Cc1ccc(S(=O)(=O)c2nc(-c3ccco3)oc2SCC(=O)c2ccc(Cl)cc2)cc1,/,.,?,?,/,/
Fc1cccc(NC(=S)NCc2ccccc2)c1,/,.,/,/,/,/
CCN(CC)c1nc(C#N)nc(N2CCOCC2)n1,/,.,10µM,10µM,/,/
